Assay outcomes from PubChem BioAssay.
AmpC no deterg = AmpC beta-lactamase inhibition without detergent; P00811; AmpC nitrocefin hydrolysis, absorbance 480 nm, 0.0001% Triton; Potency, µM (series often up to 57.1 µM), for inactives: at the top dose activity change, negative = inhibition, hits mostly inhibitors; hit rate 0.52% among 330,000; AID 485341;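 further: plate controls were no compound for no effect and no enzyme for full effect; nearly all actives have a fitted effect of over 20% in size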
Target sequence (P00811 whole entry, looked up): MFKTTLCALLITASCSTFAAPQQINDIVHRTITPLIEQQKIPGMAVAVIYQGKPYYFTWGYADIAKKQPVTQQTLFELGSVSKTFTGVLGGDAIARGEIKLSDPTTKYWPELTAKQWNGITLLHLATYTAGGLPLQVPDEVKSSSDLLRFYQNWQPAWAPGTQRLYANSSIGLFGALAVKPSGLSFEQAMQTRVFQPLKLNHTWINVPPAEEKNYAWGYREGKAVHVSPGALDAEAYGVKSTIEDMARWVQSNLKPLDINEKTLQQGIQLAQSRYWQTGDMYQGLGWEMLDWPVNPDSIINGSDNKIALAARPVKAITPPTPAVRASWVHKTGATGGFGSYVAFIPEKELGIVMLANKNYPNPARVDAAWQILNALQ
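AmpC (5.3 nM in the dispensed reagent) in 20 mM phosphate pH 7.0 with 0.01% (detergent screen) or 0.0001% Triton X-100 was preincubated with compounds for 15 min at room temperature. Nitrocefin was then added from an 800 uM solution, and hydrolysis was followed at 480 nm.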
AMA1 RON2 block = AMA1-RON2 (P. falciparum) interaction inhibition. AlphaScreen AMA1-biotinylated RON2 peptide binding. hit rate 0.2% among 360,000. Potency, µM (series often up to 58.2 µM), without a hit: at the top dose activity change, negative = inhibition, most hits filed as inhibitors;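 further: 0% = vehicle wells and -100% = peptide control; nearly all actives have a fitted effect of over 45% in size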
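AMA1 (3D7) with his tag at 25 nM final met compounds first, then biotinylated RON2 peptide at 25 nM; detection used donor plus acceptor beads, 10 µg/mL apiece, read by AlphaScreen after 30 min at room temperature.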
SARS PLP yeast = inhibitors of SARS-CoV papain-like protease in yeast | S. cerevisiae expressing SARS-CoV PLpro, growth rescue | hit rate 0.19% among 330,000 | AID 485353 | Potency, µM (doses to about 32.9 µM), for the others: top-dose activity, positive = growth rescue, actives largely listed as activators; calls by dose curve; further: 0% is about no effect; nearly all actives have a fitted effect of over 55% in size
VACV Venus inh = inhibitors of vaccinia virus (Venus reporter) | Vaccinia virus Venus reporter expression, fluorescence | Potency, µM (highest dose often 36.5 µM), without a hit: top-dose activity change, negative = inhibition, most hits filed as inhibitors | hit rate 0.46% among 330,000; calls by dose curve; tested in A549 cells; further: on the % scale 0 is the no-effect control and ±100 the full control effect; nearly all actives have a fitted effect of over 30% in size
AmpC inh detg = blocks E. coli AmpC beta-lactamase in detergent assay; P00811; AID 485294; Potency, µM (titrated, usually from 114 µM), inactives show at the highest dose activity change, negative = inhibition, most hits filed as inhibitors; AmpC hydrolysis of nitrocefin, absorbance 480 nm, 0.01% Triton; hit rate 0.041% among 370,000;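 further: 0% = no-compound wells and -100% = no-enzyme wells; nearly all actives have a fitted effect of over 25% in size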
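AmpC (5.3 nM in the dispensed reagent) in 20 mM phosphate pH 7.0 with 0.01% (detergent screen) or 0.0001% Triton X-100 was preincubated with compounds for 15 min at room temperature. Nitrocefin was then added from an 800 uM solution, and hydrolysis was followed at 480 nm.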
Vaccinia mCherry = vaccinia inhibition (mCherry reporter) | Potency, µM (titrated, usually from 36.5 µM), for the others: at the top dose activity change, negative = inhibition, actives largely listed as inhibitors | Vaccinia virus mCherry reporter infection, fluorescence | hit rate 0.63% among 310,000 | AID 720579; calls by dose curve; tested in A549 cells; further: on the % scale 0 is the no-effect control and ±100 the full control effect; nearly all actives have a fitted effect of over 35% in size
* = called active by the depositor; i = inactive; ? = inconclusive; . = no result shown; [ ] = dose if it differs, or a comment. Sampled rows, rich in hits. Any-hit rate of the full collection: about 1.3%. Unless noted, the call rests on the fitted dose curve; in most records, active means well fitted curve in the direction sought with a large enough effect; inconclusive means small, poorly fitted or top-dose-only effect, or another doubt; inactive means no such curve, though single readings can be large; an effect the other way counts as inactive or inconclusive. Potency means the concentration at half of the fitted maximal effect.

SMILES	AmpC no deterg	AMA1 RON2 block	SARS PLP yeast	VACV Venus inh	AmpC inh detg	Vaccinia mCherry
O=C(CCc1c[nH]c2ccccc12)N=Nc1c(O)[nH]c2ccccc12	31.6µM*	-17.7%	0.4%	-12.8%	-5.8%	-29.5%
c1ccc(-c2cc(NCCN3CCCCC3)c3ccccc3n2)cc1	-2.8%	3.1%	-1.7%	11.2µM*	-0.9%	?
CCOC(=O)CC(=O)CSc1ccc2nnc(-c3ccccc3)n2n1	0.159µM*	7.5%	-2.8%	.	2.1%	.
Cc1c(C(=O)NCc2ccc(F)cc2)sc2ncnc(NCC3CCCO3)c12 (stereo not given)	.	.	.	-5.7%	.	-18.6%
COc1ccc(/C=N/NC(=S)Nc2ccccc2)cc1COc1ccc(F)cc1	?	12.1%	-2.7%	-9.0%	-4.6%	i
CC1=CC(=O)c2c(O)ccc(O)c2C1=O	14.1µM*	.	0.3%	.	?	.
CC1CN(CC(=O)NCCC2COc3ccccc3O2)Cc2cc(Cl)ccc2O1 (stereo not given)	.	.	.	-3.1%	.	-7.2%
COc1ccccc1CNC(=O)c1ccc2nc3[nH]c4ccccc4c3nc2c1	46.6%	-23.6%	9.6%	10µM*	-3.7%	8.91µM*
CC(=O)c1ccc(-c2ccc3c4c(ccc3c2)OC(CNC(=O)C(C)N2CCOCC2)C4)s1 (stereo not given)	.	.	.	-18.0%	.	-17.5%
C(=N\Nc1nc2ccccc2[nH]1)/c1ccccn1	-18.5%	27.3%	15.0%	.	?	.
COc1cccc(NS(=O)(=O)c2ccc3[nH]cc(C(=O)NCCc4ccc(C)cc4)c(=O)c3c2)c1	6.31µM*	.	0.1%	-10.3%[7.34 µM]	-13.2%	-8.6%[7.34 µM]
Cc1nn(-c2ccc(F)cc2)c2nc(N)c(C#N)c(-c3ccc(O)c(O)c3)c12	14.1µM*	-23.6%	-0.9%	?	1.9%	?
Cc1noc(C)c1C(=O)N1CCC1(C)C(=O)NS(=O)(=O)c1ccccc1Cl (stereo not given)	.	-7.4%	.	8.5%	.	4.4%
C[C@@]12C(C[C@H](O)[C@@]34C[C@@H](CCC13)[C@@H](CO)C4=O)[C@](C)(C(=O)O)CC[C@@H]2O (stereo not given in full)	.	-4.6%	.	0.6%	.	42.9%
CSc1ncccc1C(=O)N1CCOc2ccc(C(C)(O)CCn3cccn3)cc2C1 (stereo not given)	.	.	.	-1.3%	.	i
Cc1sc(N/N=C/C=C/c2ccccc2)nc1-c1ccccc1	-18.3%	52.0%	12.6µM*	?	4.5%	3.55µM*
O/N=C(/C[n+]1csc2ccccc21)c1ccccc1	.	.	.	-3.8%	.	-12.9%
CCOC(=O)Cn1nnc2c(sc3nc4c(c(-c5ccc(Cl)cc5)c32)CCC4)c1=O	-12.5%	-3.3%	?	-4.3%	-11.2%	.
COC(=O)c1cc(NC(=O)c2cccc(C(F)(F)F)c2)c(=O)oc1C	-9.5%	-0.3%	-7.3%	-8.8%	3.3%	-15.9%
COC(=O)c1c(OCc2ccccn2)cc(=O)n2c1CCN(C(=O)c1n[nH]c3c1CCCC3)CC2	.	.	.	-8.4%	.	-14.7%
O=C(CCc1nc2ccccc2c(=O)[nH]1)N1CCN(S(=O)(=O)c2ccccc2Br)CC1	-9.0%	15.1%	?	10µM*	-9.9%	?
CCCOc1ccc(C(=O)NNC(=S)NC(=O)c2cccs2)cc1	-45.0%	62.4%	-38.1%	?	-11.0%	10µM*
CC(=O)Nc1ccc(NC(=O)CSc2nc3ccccc3c(=O)n2CCCN2CCOCC2)cc1	-10.0%	-11.1%	-5.3%	-20.6%	.	-19.4%
COc1cccc(N2CC(O)=C(c3nc4ccccc4c(=O)[nH]3)C2=N)c1	-19.2%	5.9%	7.8%	2.82µM*	1.9%	?
O=C(Nc1ccccc1)Nc1n[nH]c2nnc(-c3ccccc3)c(-c3ccccc3)c12	31.6µM*	61.3%	-6.6%	-11.2%	-6.3%	-7.6%
SMILES	AmpC no deterg	AMA1 RON2 block	SARS PLP yeast	VACV Venus inh	AmpC inh detg	Vaccinia mCherry
Cc1c(C(=O)N2CCCC2)sc2ncnc(NCCN(C)C)c12	.	.	.	-19.4%	.	i
Cc1cccc(C)c1NC(=O)CCCCCC1NC(=O)NC1C (stereo not given)	-15.4%	-13.2%	0.2%	2.0%	-5.8%	i
CCOc1ccc(Nc2c3ccccc3nc3ccccc23)cc1	-12.6%	-16.5%	-5.0%	?	-3.1%	5.62µM*
O=C(O)CCC(=O)Nc1ccccc1C(=O)Nc1ccccc1	-0.2%	13.9%	15.2%	.	-12.7%	.
Cc1cc(N2CCN(C)CC2)nc2ccc(NC(=O)c3ccc(C(C)(C)C)cc3)cc12	.	.	.	14.1µM*	13.4%	?
COc1ccc(CNC[C@@H](CCCCN(C)Cc2ccc(OC)cc2)N2C[C@H](c3ccccc3)N(CCc3ccc(Cl)c(Cl)c3)C(=O)C2=O)cc1	148.5%	-5.9%	0.6%	22.4µM*	5.9%	?
COc1ccccc1CCNc1ncnc2sc(C(=O)N3CCCCC3)c(C)c12	.	.	.	-18.0%	.	-20.8%
Cc1ccc(S(=O)(=O)N/N=C/c2c[nH]c3ccccc23)cc1	-24.2%	-8.2%	-0.3%	.	3.8%	.
C=C(CN(C)C)C(=O)c1cc(C)ccc1C	.	4.1%	.	7.08µM*	.	?
CCOC(=O)c1oc2ccccc2c1CN1CCN(c2ccccc2)CC1	-1.5%	?	-4.0%	-16.9%	3.6%	-2.7%
CCOc1cc(/C=C/C(=O)c2ccc3c(c2)OCCO3)ccc1OCC(=O)N(C)C	127.7%	-25.8%	1.0%	10µM*	-6.8%	10µM*
O=C1NC(=O)c2cc(Br)cc3cccc1c23	-11.7%	-2.2%	-1.7%	-5.5%	-9.8%	2.8%
CN(C)CCCNC(=O)c1ccc(-c2nc(-c3ccc(Cl)cc3)cs2)cc1	119.7%	7.0%	-8.9%	22.4µM*	0.9%	?
Cc1ccc(NC(=S)N/N=C2/CCCCc3ccccc32)cc1	?	37.5%	-2.9%	-22.8%[7.34 µM]	-11.4%	?
CC(=O)c1ccc(NC(=O)CC2Nc3cccc4cccc(c34)NC2=O)cc1 (stereo not given)	15.8µM*	1.4%	0.2%	?	?	?
CCN(CC)CCN(C(=O)c1cc2c(ccc3ccccc32)oc1=O)c1nc2cc3c(cc2s1)OCCO3	84.2%	-8.2%	-7.2%	?	-13.2%	10µM*
CCOc1cccc(CN2CCC(n3cc(C(=O)N4CCCCC4)nn3)CC2)c1O	.	.	.	-8.0%	.	-16.7%
O=Nc1c(O)c2ccccc2c2ccccc12	.	5.8%	.	10µM*	.	?
